Assay [1] can be described thus: ATG_PXRE_CIS: Attagene CIS-FACTORIAL HepG2 Assay for human Pregnane X Receptor Element (PXRE) (AID 2282957). Conditions: HepG2 Attagene CIS-FACTORIAL PXRE reporter, mRNA; actives raise or lower the signal. A digest of the protocol: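 Using HepG2 transfected with multiple reporter transcription units, endogenous factor-driven transcription was scored as reporter mRNA after 24 h exposure.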

Assay [2] can be described thus: ATG_PPRE_CIS: Attagene CIS-FACTORIAL HepG2 Assay for human Peroxisome Proliferator-activated Response Element (PPRE) (AID 2282958). The conditions noted are these: HepG2 PPRE cis-element reporter, Attagene transcription factor profiling; actives raise or lower the signal. A digest of the protocol: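 HepG2 cells are transiently transfected with multiplexed cis-promoter reporter units to report endogenous PPAR activity. After 24 h dosing, reporter mRNA is read by RT-PCR and capillary electrophoresis. Fitting is bidirectional against DMSO.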

Assay [3] is described as follows: ATG_Sox_CIS: Attagene CIS-FACTORIAL HepG2 Assay for human SRY-box transcription factor (SOX) (AID 2282960). Conditions: HepG2 Attagene cis-factorial SOX reporter, mRNA; actives raise or lower the signal. A digest of the protocol: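 HepG2 cells transiently transfected with multiple cis-regulated reporter units, then dosed for 24 h. Reporter mRNA quantified by RT-PCR, fluorescent labelling, HpaI digestion and capillary electrophoresis; bidirectional fit versus DMSO.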

Assay [4] addresses Transcription factor Sp1 (Homo sapiens) (UniProt P08047). In words: ATG_Sp1_CIS: Attagene CIS-FACTORIAL HepG2 Assay for human Specificity Protein 1 (Sp1) (AID 2282961). The conditions noted are these: HepG2 Sp1 cis-reporter transcription, actives raise or lower the signal. A digest of the protocol:
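HepG2 cells transiently transfected with multiplexed cis-regulated reporter constructs, chemical exposure 24 h. Reporter mRNA quantified by RT-PCR with capillary electrophoresis; bidirectional fit relative to DMSO.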

Assay [5] is described as follows: ATG_SREBP_CIS: Attagene CIS-FACTORIAL HepG2 Assay for human Sterol Regulatory Element Binding (SREBP) (AID 2282962). Conditions: HepG2 Attagene cis-factorial SREBP reporter, mRNA; actives raise or lower the signal. A digest of the protocol:
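Endogenous factor activity is measured in HepG2 through multiplexed reporter units under cis-element control. Following a 24 h incubation, reporter transcripts are reverse-transcribed, PCR-amplified and sized by capillary electrophoresis; activity is fitted in both directions relative to DMSO.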

Assay [6] deals with Signal transducer and activator of transcription 3 (Homo sapiens) (UniProt P40763). In words: ATG_STAT3_CIS: Attagene CIS-FACTORIAL HepG2 Assay for human Signal Transducer and Activator of Transcription 3 (STAT3) (AID 2282963). Conditions: HepG2, Attagene cis-factorial STAT3 reporter transcription; actives raise or lower the signal. A digest of the protocol:
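Readout: fluorescent reporter mRNA fragments resolved by capillary electrophoresis. Setup: HepG2 transfected with MRTUs reporting endogenous transcription-factor activity, dosed 24 h. Gain or loss of signal fitted bidirectionally against DMSO control.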

Assay [7] in a line: ATG_TCF_b_cat_CIS: Attagene CIS-FACTORIAL HepG2 Assay for human T-Cell-Factor with beta-catenin (TCF/b-cat) (AID 2282965). The conditions noted are these: HepG2 TCF/beta-catenin cis-reporter transcription, actives raise or lower the signal. A digest of the protocol: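 Cells of the HepG2 line carry transiently transfected reporter units whose promoters respond to endogenous factors. Twenty-four hours post-dosing, reporter mRNA induction is measured by fluorescent RT-PCR and capillary electrophoresis, with DMSO as baseline.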

A short description of assay [8]: ATG_TAL_CIS: Attagene CIS-FACTORIAL HepG2 Assay for human TAL Basal Promoter (AID 2282966).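 Note: background control endpoint measuring basal TAL promoter reporter mRNA not a specific factor.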 The conditions noted are these: HepG2 Attagene cis-factorial TAL promoter reporter; actives raise or lower the signal. A digest of the protocol: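 After 24 hours of chemical exposure, transfected HepG2 cells yielded RNA that was converted to 6-FAM-labelled, HpaI-digested reporter fragments for capillary electrophoresis. Values derive from bidirectional fitting against DMSO controls.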

Assay [9] in a line: ATG_RORE_CIS: Attagene CIS-FACTORIAL HepG2 Assay for human RAR-related Orphan Receptor Element (RORE) (AID 2282959). Conditions: HepG2 Attagene cis-factorial RORE reporter, mRNA; actives raise or lower the signal. A digest of the protocol: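 HepG2 cells carrying transiently transfected cis-regulated reporter units; RORE-driven reporter mRNA quantified 24 h post-dosing by RT-PCR, 6-FAM primer extension, HpaI digestion and capillary electrophoresis. Bidirectional fit versus DMSO.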

A short description of assay [10]: ATG_TA_CIS: Attagene CIS-FACTORIAL HepG2 Assay for human TA Basal Promoter (AID 2282964). Conditions: HepG2 Attagene CIS-factorial TA basal promoter reporter; actives raise or lower the signal. A digest of the protocol:
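Transfected HepG2, 24 h compound exposure; RNA → RT-PCR → FAM primer extension → HpaI cut → CE fluorescence. Gain/loss-of-signal fitted against DMSO negative control. Background-control readout.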

The structures appear in SMILES notation. Activity calls are given as the source filed them. Rule for the calls: active = hit-call score of the fitted dose curve at least 0.9, where 1 is the maximum; inactive = score below 0.9.

Transcription factor Sp1 (Homo sapiens), sequence (P08047 whole entry, looked up): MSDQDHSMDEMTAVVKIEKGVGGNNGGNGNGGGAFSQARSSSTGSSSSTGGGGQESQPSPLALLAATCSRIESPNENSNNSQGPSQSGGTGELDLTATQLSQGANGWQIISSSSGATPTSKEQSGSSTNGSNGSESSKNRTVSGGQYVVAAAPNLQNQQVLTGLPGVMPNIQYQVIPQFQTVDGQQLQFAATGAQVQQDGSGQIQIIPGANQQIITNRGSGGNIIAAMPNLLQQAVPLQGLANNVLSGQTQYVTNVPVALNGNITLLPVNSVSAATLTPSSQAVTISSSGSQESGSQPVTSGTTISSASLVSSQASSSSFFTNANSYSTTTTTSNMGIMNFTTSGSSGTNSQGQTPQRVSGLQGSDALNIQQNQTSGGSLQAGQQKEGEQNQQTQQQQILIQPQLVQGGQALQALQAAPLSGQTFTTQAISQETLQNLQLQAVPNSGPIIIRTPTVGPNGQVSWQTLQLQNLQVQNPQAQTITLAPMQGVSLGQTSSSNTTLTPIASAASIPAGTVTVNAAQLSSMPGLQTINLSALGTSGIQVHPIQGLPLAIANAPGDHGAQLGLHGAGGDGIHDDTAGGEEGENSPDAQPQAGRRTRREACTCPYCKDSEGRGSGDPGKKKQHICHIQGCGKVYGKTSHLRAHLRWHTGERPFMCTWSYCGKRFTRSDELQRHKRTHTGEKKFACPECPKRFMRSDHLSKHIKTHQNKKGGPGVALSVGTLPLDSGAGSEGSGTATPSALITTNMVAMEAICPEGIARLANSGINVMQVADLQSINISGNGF
Signal transducer and activator of transcription 3 (Homo sapiens), sequence (P40763 whole entry, looked up, the tested form may be a part): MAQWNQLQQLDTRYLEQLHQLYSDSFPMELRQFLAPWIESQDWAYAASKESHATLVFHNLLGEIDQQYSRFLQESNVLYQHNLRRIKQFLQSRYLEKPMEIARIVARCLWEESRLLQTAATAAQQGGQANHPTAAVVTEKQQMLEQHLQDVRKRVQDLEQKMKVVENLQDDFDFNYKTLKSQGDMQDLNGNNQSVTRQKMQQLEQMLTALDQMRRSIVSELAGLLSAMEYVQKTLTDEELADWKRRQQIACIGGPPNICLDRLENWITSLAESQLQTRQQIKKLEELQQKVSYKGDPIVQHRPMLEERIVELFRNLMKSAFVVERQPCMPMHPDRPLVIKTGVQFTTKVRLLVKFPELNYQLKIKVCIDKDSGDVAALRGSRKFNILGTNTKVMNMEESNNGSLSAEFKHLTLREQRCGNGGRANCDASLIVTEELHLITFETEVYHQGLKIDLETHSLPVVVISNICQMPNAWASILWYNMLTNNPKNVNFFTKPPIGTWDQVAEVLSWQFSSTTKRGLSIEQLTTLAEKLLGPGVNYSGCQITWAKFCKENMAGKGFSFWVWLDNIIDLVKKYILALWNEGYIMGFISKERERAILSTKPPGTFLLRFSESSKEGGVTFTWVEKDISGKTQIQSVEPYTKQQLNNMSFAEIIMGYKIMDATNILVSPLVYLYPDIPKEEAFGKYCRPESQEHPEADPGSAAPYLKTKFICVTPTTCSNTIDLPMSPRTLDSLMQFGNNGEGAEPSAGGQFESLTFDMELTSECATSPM

Take `C=COCCOCCOC=C`: the result in [1], in [2], in assay [3], in assay [4], in assay [5] and in assay [6] was inactive. Besides, the compound was called inactive in [7] and in assay [8].
`O=C(O)COCC(=O)O`: the compound was called inactive in [1], in assay [9], in assay [3], in assay [4], in [5] and in assay [6]. Also, the call in assay [10], in assay [7] and in assay [8] was inactive.
Consider `Cc1cc(C)nc(NS(=O)(=O)c2ccc(N)cc2)n1`, for which, in assay [1], the half-maximal activity concentration (AC50) was 46.5 µM (active). Moreover, the outcome in assay [2], in [3], in [4], in assay [6], in assay [7] and in assay [8] was inactive.
As to `CC(=O)O[C@@H]1C[C@@H]2CC[C@@]1(C)C2(C)C`, the call in assay [1], in assay [9], in assay [3], in assay [4], in [5] and in assay [6] was inactive. Also, the call in [10], in assay [7] and in [8] was inactive.
As for `CCCCCCCC(=O)OCC(O)CO` (stereo not given), the compound was called inactive in assay [1], in assay [9], in [3], in assay [4], in assay [5] and in assay [6]. The call in assay [10], in assay [7] and in [8] was inactive.
As for `COc1ccccc1[N+](=O)[O-]`, in [1], the concentration at half-maximal activity (AC50) is 71.7 µM (active). Moreover, the outcome in [9], in [3], in [4], in assay [5], in [6] and in assay [10] was inactive. The call in assay [7] was inactive.
`CN(c1nccc(=O)[nH]1)C1CCN(c2nc3ccccc3n2Cc2ccc(F)cc2)CC1`: the AC50 in [1] is 6.61 µM (active). For the same compound, the call in assay [9], in assay [3], in assay [4], in assay [5], in [6] and in [10] was inactive. For the same compound, the outcome in assay [7] was inactive.
For the compound `C[N+](C)(C)CCCCCC[N+](C)(C)C`, the outcome in assay [1], in assay [2], in assay [4], in [5], in [6] and in assay [10] was inactive. For the same compound, the compound was classed as inactive in assay [7] and in assay [8].
For the compound `Cc1cc(=O)oc2cc(N(C)C)ccc12`, the compound was classed as inactive in assay [1], in assay [2], in [3], in assay [4], in assay [6] and in assay [7].
Turning to `CCCCCCCCC=CCCCCCCCC1=NCCN1CCO`, the AC50 is 60.6 µM (active) in [1] and 25.9 µM (active) in assay [6]. Moreover, the outcome in assay [9], in assay [3], in assay [4], in [5], in assay [10] and in [7] was inactive. For the same compound, in assay [8], the compound was called inactive.
`Brc1ccc(Br)c(Br)c1`: the outcome in [1], in assay [9], in [3], in assay [4], in assay [5] and in [6] was inactive. Moreover, the call in assay [10] and in assay [7] was inactive.
Take `CC1=NN(c2ccc(S(=O)(=O)O)cc2)C(=O)C1`: the compound was classed as inactive in assay [1], in assay [9], in assay [3], in [4], in [5] and in assay [6]. Also, the compound was called inactive in [10], in assay [7] and in assay [8].
With `CCCC(C)C(O)CC` (stereo not given), the compound was called inactive in [1], in assay [9], in assay [3], in assay [4], in assay [5] and in assay [6]. Moreover, the result in assay [10], in [7] and in [8] was inactive.
For `CCOC(=O)c1ccc(N)cc1`, the AC50 in assay [1] was 27 µM (active). Also, the compound was classed as inactive in [9], in assay [3], in assay [4], in [5], in [6] and in assay [10]. In addition, the call in [7] and in [8] was inactive.
As to `CC(C)NCC(O)COc1ccc(CC(N)=O)cc1` (stereo not given), the outcome in [1], in assay [9], in assay [3], in assay [4], in [5] and in assay [6] was inactive. In addition, the compound was classed as inactive in [10], in [7] and in [8].
Take `CCOC(=O)C1OC1c1ccccc1` (stereo not given): the call in [1], in [9], in [3], in [4], in assay [5] and in [6] was inactive. In addition, the outcome in assay [10] and in [8] was inactive. Further, the AC50 in assay [7] was 48 µM (active).
For the compound `C=C1CC[C@H](O)C/C1=C/C=C1\CCC[C@]2(C)[C@@H]([C@H](C)/C=C/[C@H](C)C(C)C)CC[C@@H]12`, in [1], the AC50 was 3.32 µM (active). The call in assay [2], in [4], in assay [5], in [6], in assay [10] and in assay [7] was inactive. The call in assay [8] was inactive.
As for `O=C1OC[C@H](Cc2cccc(O)c2)[C@H]1Cc1cccc(O)c1`, in assay [1], the AC50 is 5.12 µM (active). Also, the compound was classed as inactive in [2], in [4], in [6], in assay [10], in assay [7] and in assay [8].
In the case of `CCCCCCC(C)(C)S`, in assay [1], the half-maximal activity concentration (AC50) was 39 µM (active). Moreover, the result in assay [9], in [3], in assay [4], in assay [5], in assay [6] and in assay [10] was inactive. In [7], the compound was called inactive.
Take `NCC1CCCC(CN)C1` (stereo not given): the compound was classed as inactive in [1], in assay [2], in assay [4], in assay [6], in assay [10] and in assay [7]. Further, the call in assay [8] was inactive.
In the case of `CCC(C)S` (stereo not given), the outcome in assay [1], in assay [9], in assay [3], in [4], in [5] and in [6] was inactive. Further, the compound was classed as inactive in assay [10], in assay [7] and in [8].
As for `CCCCCC(=O)CC`, in assay [1], the concentration at half-maximal activity (AC50) is 33.4 µM (active). Further, the result in assay [9], in assay [3], in assay [4], in assay [5], in [6] and in assay [10] was inactive. Also, the result in assay [7] and in [8] was inactive.
For `FC(F)(F)COCC(F)(F)F`, the outcome in [1], in assay [2], in [4], in assay [5], in assay [6] and in assay [10] was inactive. For the same compound, the result in [7] and in assay [8] was inactive.
With `CN1CCOCC1`, the outcome in assay [1], in [9], in [3], in assay [4], in [5] and in assay [6] was inactive. Further, the result in [10], in assay [7] and in assay [8] was inactive.
`CN(C)C(=O)Nc1ccc(Oc2ccc(Cl)cc2)cc1`: the AC50 in assay [1] was 26.7 µM (active). Further, the outcome in assay [9], in [3], in assay [4], in assay [5], in assay [6] and in [10] was inactive. Moreover, the call in assay [7] was inactive.
On to `CCCC1O[C@@H]2C[C@H]3[C@@H]4CCC5=CC(=O)C=C[C@]5(C)[C@H]4[C@@H](O)C[C@]3(C)[C@]2(C(=O)CO)O1` (stereo not given in full), for which the AC50 is 4.12 µM (active) in [1] and 100 µM (active) in assay [7]. In addition, the result in [9], in [3], in assay [4], in assay [5], in assay [6] and in assay [10] was inactive. The compound was called inactive in assay [8].
With `CCCCCCCCCC(C)C=O` (stereo not given), the AC50 in assay [1] is 51.1 µM (active). Further, the compound was called inactive in assay [9], in assay [3], in assay [4], in assay [5], in [6] and in [10]. In addition, the compound was classed as inactive in assay [7] and in assay [8].

The values are drawn from PubChem BioAssay (EPA / NIEHS).
